Data: PubChem BioAssay
For some assays here: Entries with a potency or affinity are not part of this list. Active and inactive are the calls of the source. Unless noted, how the calls were made is not given here.

Columns and labels:
[1] = antimalarial activity against Dd2 strain (AID 2302;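 active means growth inhibition above 50% at the single 2 µM test dose, taken to imply half-maximal potency below 2 µM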;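 further: 0% = DMSO untreated growth and 100% = chloroquine plus artemisinin killed control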); conditions: P. falciparum Dd2 in RBCs, LDH growth readout, 72 h; at 2 µM; active compounds read high
[2] = HepG2 cytotoxicity, primary screen, cytotoxicity control for P. falciparum antimalarial project, cell-based, ATP luminescence (AID 2303;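 active means inhibition above 50%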;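 further: 0% = DMSO wells and 100% = digitonin-killed cells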); conditions: HepG2 viability, 24-48 h, at 10 µM, active compounds read high
[3] = target: L-lactate dehydrogenase (Plasmodium falciparum (isolate CDC / Honduras)) (UniProt Q27743); experiment: PfLDH activity inhibition – cell lysate, 3D7 strain, counter-screen for P. falciparum growth inhibition project (AID 2304);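 further: 0% = vehicle and 100% = reference inhibitor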; conditions: P. falciparum 3D7 crude extract, LDH APAD/NBT absorbance; at 2 µM; active compounds read high
[4] = inhibition of 3D7 malaria parasite growth – strain 3D7 (AID 2306);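 further: 0% = DMSO wells and 100% = chloroquine plus artemisinin control wells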; conditions: P. falciparum 3D7 erythrocytic growth, LDH absorbance, 72 h; at 2 µM; active compounds read high
[5] = target: Calcium-dependent protein kinase 1 (Plasmodium falciparum (isolate 3D7)) (UniProt P62344); experiment: PfCDPK1 kinase inhibitors, biochemical, TCAMS library (AID 1159585; cut-off not given, nearly all actives have IC50 up to about 0.98 µM;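 further: inhibitors leave more ATP so luminescence rises with inhibition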); conditions: recombinant PfCDPK1, Kinase-Glo ATP depletion luminescence
[6] = target: Plasmodium falciparum protein kinase 6 (PK6, PF3D7_1337100) (UniProt Q8IDW1); experiment: PfPK6 kinase inhibitors, biochemical, TCAMS library (AID 1159586); conditions: recombinant PfPK6, Kinase-Glo ATP depletion luminescence
[7] = target: Protein kinase 7 (PK7), Plasmodium falciparum 3D7 (PF3D7_0213400) (UniProt Q7YTF7); experiment: inhibition of Plasmodium PK7 catalytic activity – biochemical, TCAMS antimalarial set, Kinase-Glo luminescence (AID 1159587); conditions: recombinant PfPK7, Kinase-Glo ATP depletion luminescence
[8] = target: Calcium-dependent protein kinase 4 (Plasmodium falciparum (isolate 3D7)) (UniProt Q8IBS5); experiment: PfCDPK4 kinase inhibitors, biochemical, TCAMS library (AID 1159588; cut-off not given, nearly all actives have IC50 up to about 0.91 µM); conditions: recombinant PfCDPK4, Kinase-Glo ATP depletion luminescence
Calcium-dependent protein kinase 4 (Plasmodium falciparum (isolate 3D7)), sequence (Q8IBS5 whole entry, looked up): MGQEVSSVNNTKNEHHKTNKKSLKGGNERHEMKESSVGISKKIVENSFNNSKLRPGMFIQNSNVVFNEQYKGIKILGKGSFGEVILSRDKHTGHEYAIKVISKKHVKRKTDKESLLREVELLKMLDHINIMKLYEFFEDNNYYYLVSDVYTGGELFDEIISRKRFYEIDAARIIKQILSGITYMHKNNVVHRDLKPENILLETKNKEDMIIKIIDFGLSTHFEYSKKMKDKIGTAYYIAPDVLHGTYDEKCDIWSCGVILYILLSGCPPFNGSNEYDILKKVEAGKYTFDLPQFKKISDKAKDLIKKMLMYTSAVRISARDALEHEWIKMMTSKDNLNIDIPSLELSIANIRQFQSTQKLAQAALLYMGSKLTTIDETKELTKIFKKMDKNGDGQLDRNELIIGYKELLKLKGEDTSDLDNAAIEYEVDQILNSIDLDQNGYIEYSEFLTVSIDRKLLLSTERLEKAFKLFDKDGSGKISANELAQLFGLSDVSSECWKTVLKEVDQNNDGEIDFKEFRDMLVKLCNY

L-lactate dehydrogenase (Plasmodium falciparum (isolate CDC / Honduras)), sequence (Q27743 whole entry, looked up): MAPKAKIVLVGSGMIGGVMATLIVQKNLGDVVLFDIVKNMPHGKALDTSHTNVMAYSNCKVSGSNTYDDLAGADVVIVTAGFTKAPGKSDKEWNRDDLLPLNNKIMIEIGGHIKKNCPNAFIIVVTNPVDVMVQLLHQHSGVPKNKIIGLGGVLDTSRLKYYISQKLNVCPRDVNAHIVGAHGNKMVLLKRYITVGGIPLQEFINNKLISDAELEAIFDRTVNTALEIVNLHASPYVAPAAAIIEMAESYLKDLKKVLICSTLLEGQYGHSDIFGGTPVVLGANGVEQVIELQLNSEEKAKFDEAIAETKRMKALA
Plasmodium falciparum protein kinase 6 (PK6, PF3D7_1337100), sequence (Q8IDW1 1-305): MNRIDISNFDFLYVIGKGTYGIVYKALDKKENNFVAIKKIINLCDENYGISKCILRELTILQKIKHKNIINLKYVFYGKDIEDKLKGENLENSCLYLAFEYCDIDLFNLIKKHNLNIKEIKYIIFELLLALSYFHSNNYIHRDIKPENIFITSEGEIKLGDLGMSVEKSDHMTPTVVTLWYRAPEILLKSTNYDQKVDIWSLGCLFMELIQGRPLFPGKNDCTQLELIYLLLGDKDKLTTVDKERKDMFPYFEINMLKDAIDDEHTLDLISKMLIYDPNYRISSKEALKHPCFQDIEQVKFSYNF
Protein kinase 7 (PK7), Plasmodium falciparum 3D7 (PF3D7_0213400), sequence (Q7YTF7 1-343): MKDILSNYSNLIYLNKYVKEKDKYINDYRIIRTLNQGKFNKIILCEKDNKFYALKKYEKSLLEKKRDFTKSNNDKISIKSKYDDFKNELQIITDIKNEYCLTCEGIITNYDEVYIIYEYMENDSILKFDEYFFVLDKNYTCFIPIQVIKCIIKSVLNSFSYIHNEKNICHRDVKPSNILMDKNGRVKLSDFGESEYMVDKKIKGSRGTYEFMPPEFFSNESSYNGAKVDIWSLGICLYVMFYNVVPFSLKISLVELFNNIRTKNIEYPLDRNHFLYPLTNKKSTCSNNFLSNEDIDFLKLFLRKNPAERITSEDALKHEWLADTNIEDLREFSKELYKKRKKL
Calcium-dependent protein kinase 1 (Plasmodium falciparum (isolate 3D7)), sequence (P62344 whole entry, looked up): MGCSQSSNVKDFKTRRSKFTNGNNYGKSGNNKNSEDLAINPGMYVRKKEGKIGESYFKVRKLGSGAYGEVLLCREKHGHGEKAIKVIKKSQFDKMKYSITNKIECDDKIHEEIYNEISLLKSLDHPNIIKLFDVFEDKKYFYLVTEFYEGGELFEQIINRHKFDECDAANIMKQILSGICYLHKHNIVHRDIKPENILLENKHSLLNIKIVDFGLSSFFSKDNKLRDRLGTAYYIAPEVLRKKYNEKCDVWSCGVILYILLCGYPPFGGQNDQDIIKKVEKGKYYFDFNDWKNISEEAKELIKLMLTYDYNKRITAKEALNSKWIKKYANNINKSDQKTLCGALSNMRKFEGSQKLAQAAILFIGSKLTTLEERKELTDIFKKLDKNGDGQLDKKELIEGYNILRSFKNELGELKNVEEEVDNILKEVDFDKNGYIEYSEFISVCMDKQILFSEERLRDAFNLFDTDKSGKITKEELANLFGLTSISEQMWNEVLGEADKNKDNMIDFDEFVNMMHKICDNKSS

Cc1cc(=O)c2cc(Oc3cccc(OC(F)(F)F)c3)ccc2[nH]1
active: growth inhibition [1] 80% | growth inhibition [4] 90%
inactive: inhibition [2] 9% | inhibition [3] 2% | outcome [5] | outcome [6] | outcome [7] | outcome [8]

Cc1ccc2c(OCCN3CCC(Cc4cc5c(cc4F)OCC(=O)N5)CC3)cc(F)cc2n1
inactive: inhibition [2] 27% | inhibition [3] 3% | outcome [5] | outcome [6] | outcome [7] | outcome [8]
active: growth inhibition [1] 71% | growth inhibition [4] 100%

CCCCC1(NC(=O)[C@@H](Nc2ccc(C#N)c3ccccc23)C2CCCCC2)CCCCC1
active: growth inhibition [1] 84% | growth inhibition [4] 91%
inactive: inhibition [2] 8% | inhibition [3] 0% | outcome [5] | outcome [6] | outcome [7] | outcome [8]

CCc1cn(CCCOC)c2ccc(C(=O)N[C@@H](Cc3ccccc3)[C@H](O)CNCc3cccc(C(F)(F)F)c3)cc12
inactive: inhibition [2] 8% | inhibition [3] -4% | outcome [5] | outcome [6] | outcome [7] | outcome [8]
active: growth inhibition [1] 78% | growth inhibition [4] 93%

O=[N+]([O-])c1ccc(C=NNc2nc3ccccc3[nH]2)cc1
active: growth inhibition [1] 98% | growth inhibition [4] 101%
inactive: inhibition [2] 11% | inhibition [3] -6% | outcome [5] | outcome [6] | outcome [7] | outcome [8]

Nc1ncnc2nc(-c3ccc(F)cc3)cc(-c3ccc(NC(=O)c4ccccc4)cc3)c12
inactive: inhibition [2] -6% | inhibition [3] 0% | outcome [5] | outcome [6] | outcome [7] | outcome [8]
active: growth inhibition [1] 97% | growth inhibition [4] 100%

CC(C)(C)OC(=O)NCc1ccc(Nc2nnc(-c3cccc(OCC(=O)NCc4cc(C(F)(F)F)cc(C(F)(F)F)c4)c3)o2)cc1
inactive: growth inhibition [1] 19% | inhibition [2] 32% | inhibition [3] 1% | outcome [5] | outcome [6] | outcome [7] | outcome [8]
active: growth inhibition [4] 90%

CCOC(=O)N1NC(=O)N(c2ccccc2)C1(c1ccccc1)c1ccccc1
active: growth inhibition [1] 82% | growth inhibition [4] 96%
inactive: inhibition [2] 5% | inhibition [3] 6% | outcome [5] | outcome [6] | outcome [7] | outcome [8]

CC1CN(c2ccc(NC(=O)c3cccs3)cc2)CCN1Cc1cccc(F)c1 (stereo not given)
active: growth inhibition [1] 96% | growth inhibition [4] 96%
inactive: inhibition [2] 5% | inhibition [3] 0% | outcome [5] | outcome [6] | outcome [7] | outcome [8]

COc1ccc2[nH]c3ccccc3c(=O)c2c1
active: growth inhibition [1] 75% | growth inhibition [4] 87%
inactive: inhibition [2] 0% | inhibition [3] 2% | outcome [5] | outcome [6] | outcome [7] | outcome [8]

Oc1ccc(CCNc2nc(NCc3ccc4cc(Cl)ccc4c3)nc(N3CCNCC3)n2)cc1
active: growth inhibition [4] 92%
inactive: growth inhibition [1] 38% | inhibition [2] 14% | inhibition [3] -3% | outcome [5] | outcome [6] | outcome [7] | outcome [8]

CC(C)(CNCc1cccc(Oc2cccc(C(F)(F)F)c2)c1)c1nc(-c2ccc(Cl)c(O)c2)c(-c2ccnc(N)n2)[nH]1
inactive: inhibition [2] 23% | inhibition [3] 2% | outcome [5] | outcome [6] | outcome [7] | outcome [8]
active: growth inhibition [1] 98% | growth inhibition [4] 99%

Cc1noc(C)c1-c1cccc(CNCc2cccc(-c3ccc(-c4nc5ccccc5[nH]4)s3)c2)c1
active: growth inhibition [4] 101%
inactive: growth inhibition [1] 29% | inhibition [2] 24% | inhibition [3] -1% | outcome [5] | outcome [6] | outcome [7] | outcome [8]

COc1cc(OC)cc(C(=O)N2CCOC(CCN3CCC(c4ccccc4)CC3)(c3ccc(Cl)c(Cl)c3)C2)c1 (stereo not given)
active: growth inhibition [1] 61% | growth inhibition [4] 85%
inactive: inhibition [2] 13% | inhibition [3] 1% | outcome [5] | outcome [6] | outcome [7] | outcome [8]

c1ccc2c(NCCCCCCNc3ccnc4ccccc34)ccnc2c1
active: growth inhibition [4] 100%
inactive: growth inhibition [1] 12% | inhibition [2] 43% | inhibition [3] 5% | outcome [5] | outcome [6] | outcome [7] | outcome [8]

COc1cccc(C(=O)NCCc2cccc(Cl)c2)c1OCc1ccccc1
active: growth inhibition [4] 85%
inactive: growth inhibition [1] -1% | inhibition [2] -1% | inhibition [3] 1% | outcome [5] | outcome [6] | outcome [7] | outcome [8]

Cc1ccc(F)c(OCC2CCN(c3ncc(C(=O)NC4CC4)cc3Cl)CC2)c1
active: growth inhibition [1] 95% | growth inhibition [4] 96%
inactive: inhibition [2] 9% | inhibition [3] -3% | outcome [5] | outcome [6] | outcome [7] | outcome [8]

CNC(=O)c1ccc2nc(-c3ccc(-c4ccccc4)cc3)n(CC3CCN(CC4CCCC4)CC3)c2c1
active: growth inhibition [4] 84%
inactive: growth inhibition [1] 36% | inhibition [2] 13% | inhibition [3] -6% | outcome [5] | outcome [6] | outcome [7] | outcome [8]

Cc1nc(C)n(CC(=O)Nc2cccc(-c3cccc(-c4nc5ccc(C(F)(F)F)cc5[nH]4)c3)c2)n1
active: growth inhibition [1] 96% | inhibition [2] 62% | growth inhibition [4] 100%
inactive: inhibition [3] -6% | outcome [5] | outcome [6] | outcome [7] | outcome [8]

C[C@H](Cc1ccc(OCCCCCCOc2ccc(C[C@@H](C)N[C@H](C)c3ccccc3)cc2)cc1)NC[C@H](O)c1cccc(Cl)c1
active: growth inhibition [1] 98% | inhibition [2] 99% | growth inhibition [4] 99%
inactive: inhibition [3] -4% | outcome [5] | outcome [6] | outcome [7] | outcome [8]

Cc1cc(=O)c(-c2ccc(Oc3ccc(F)cc3)cc2)c(C)[nH]1
inactive: inhibition [2] -3% | inhibition [3] 3% | outcome [5] | outcome [6] | outcome [7] | outcome [8]
active: growth inhibition [1] 59% | growth inhibition [4] 85%

CCOc1ccc2nc(C)cc(NN=Cc3ccccc3)c2c1
active: growth inhibition [4] 96%
inactive: growth inhibition [1] 8% | inhibition [2] 5% | inhibition [3] -3% | outcome [5] | outcome [6] | outcome [7] | outcome [8]

CC[C@H]1CN(Cc2cccc(O)c2)CC[C@H]1CCCc1ccnc2ccc(O)cc12
inactive: inhibition [2] 14% | inhibition [3] 4% | outcome [5] | outcome [6] | outcome [7] | outcome [8]
active: growth inhibition [1] 98% | growth inhibition [4] 103%

Cc1nnc2c(NC(=O)NC(C)C)cc3cc(-c4ccc(CN5CCCCC5)cc4)ccc3n12
inactive: growth inhibition [1] 8% | inhibition [3] 1% | outcome [5] | outcome [6] | outcome [7] | outcome [8]
active: inhibition [2] 70% | growth inhibition [4] 87%

Cc1onc(-c2c(Cl)cccc2Cl)c1C(=O)N1CCc2cc3nccc(N4CCN5CCC[C@H]5C4)c3cc21
active: growth inhibition [1] 58% | growth inhibition [4] 101%
inactive: inhibition [2] 3% | inhibition [3] -5% | outcome [5] | outcome [6] | outcome [7] | outcome [8]

COc1ccc(-c2cccc(NC(=O)c3cccc(Cl)c3)c2)cc1CN1CCCN(C)CC1
inactive: inhibition [2] 20% | inhibition [3] 6% | outcome [5] | outcome [6] | outcome [7] | outcome [8]
active: growth inhibition [1] 99% | growth inhibition [4] 101%

N#Cc1ccc(-c2ccc(C(=O)NC3CCN(CCN4CCc5c(cccc5C(F)(F)F)C4)CC3)cc2)cc1
active: growth inhibition [1] 51% | growth inhibition [4] 98%
inactive: inhibition [2] 40% | inhibition [3] -1% | outcome [5] | outcome [6] | outcome [7] | outcome [8]

COc1ccc2ncc(F)c(CCN3[C@@H]4CC[C@H]3CC(NCc3ccc5c(c3)OCCO5)C4)c2n1 (stereo not given in full)
inactive: growth inhibition [1] 35% | inhibition [2] 27% | inhibition [3] -5% | outcome [5] | outcome [6] | outcome [7] | outcome [8]
active: growth inhibition [4] 102%

Cn1c(=O)n(C)c2cc(CNCCNc3ccnc4cc(Cl)ccc34)ccc21
active: growth inhibition [1] 96% | growth inhibition [4] 101%
inactive: inhibition [2] 17% | inhibition [3] -1% | outcome [5] | outcome [6] | outcome [7] | outcome [8]

CN1Cc2ccc(NS(=O)(=O)c3ccc(-c4ccoc4)cc3)cc2C1
inactive: growth inhibition [1] 2% | inhibition [2] -3% | inhibition [3] -2% | outcome [5] | outcome [6] | outcome [7] | outcome [8]
active: growth inhibition [4] 97%

CCCCCCn1c(Sc2ccc(C#N)c([N+](=O)[O-])c2)nnc1-c1cc(OC)cc(OC)c1
inactive: growth inhibition [1] 41% | inhibition [2] 35% | inhibition [3] -5% | outcome [5] | outcome [6] | outcome [7] | outcome [8]
active: growth inhibition [4] 95%

Cc1ccc(S(=O)(=O)N(CCCN2CCN(C)CC2)Cc2csc(-c3ccc(CNCc4ccccc4)cc3)n2)cc1
active: growth inhibition [1] 90% | growth inhibition [4] 97%
inactive: inhibition [2] 15% | inhibition [3] 3% | outcome [5] | outcome [6] | outcome [7] | outcome [8]

CCc1c(CCNCCCCCCNCCc2ccc(Br)cc2)ccc(OC)c1OC
inactive: growth inhibition [1] 14% | inhibition [3] 0% | outcome [5] | outcome [6] | outcome [7] | outcome [8]
active: inhibition [2] 100% | growth inhibition [4] 99%

Nc1nc2ccc(S(=O)(=O)Nc3ccc(C(=O)N[C@@H](CCC(=O)O)C(=O)O)c(F)c3)cc2c(=O)[nH]1
active: growth inhibition [4] 97%
inactive: growth inhibition [1] 16% | inhibition [2] 37% | inhibition [3] 4% | outcome [5] | outcome [6] | outcome [7] | outcome [8]

CC(C)(C)C1CCC(C(=O)c2ccc3ccccc3c2O)CC1 (stereo not given)
active: growth inhibition [1] 63% | growth inhibition [4] 83%
inactive: inhibition [2] -4% | inhibition [3] -1% | outcome [5] | outcome [6] | outcome [7] | outcome [8]

Cc1cc(NC(=O)Nc2ccc(N(C)C)cc2)c2cc(Cl)ccc2n1
active: growth inhibition [1] 50% | growth inhibition [4] 100%
inactive: inhibition [2] -4% | inhibition [3] 3% | outcome [5] | outcome [6] | outcome [7] | outcome [8]

CN(CCCc1c[nH]c2ccccc12)CCC1CCC(NC(=O)/C=C/c2ccc(Cl)c(Cl)c2)CC1 (stereo not given)
active: growth inhibition [1] 63% | growth inhibition [4] 99%
inactive: inhibition [2] 38% | inhibition [3] -3% | outcome [5] | outcome [6] | outcome [7] | outcome [8]

Cc1cnc(NCC2CCCCC2)nc1N[C@@H](CO)C(=O)Nc1ccccc1
active: growth inhibition [1] 56% | growth inhibition [4] 83%
inactive: inhibition [2] -1% | inhibition [3] -3% | outcome [5] | outcome [6] | outcome [7] | outcome [8]

Cc1ccc(C(=O)Nc2ccc(Cl)c(N3CCN(CCc4ccccc4)CC3)c2)cc1
inactive: growth inhibition [1] 14% | inhibition [2] 17% | inhibition [3] -7% | outcome [5] | outcome [6] | outcome [7] | outcome [8]
active: growth inhibition [4] 90%

CN1CCC(Oc2ccc(CN3CC[C@H](NC(=O)c4cccc(C#N)c4)C3)c3ccccc23)C1 (stereo not given in full)
active: growth inhibition [4] 97%
inactive: growth inhibition [1] 30% | inhibition [2] 10% | inhibition [3] -1% | outcome [5] | outcome [6] | outcome [7] | outcome [8]
